# Measurements as given in PubChem BioAssay (NCATS).
# Results filed as inconclusive are left out. Activity calls are given as the source filed them. The call rests on the fitted dose curve; in most records, active means well fitted inhibition curve with a large enough effect; inconclusive means small, poorly fitted or top-dose-only effect; inactive means no such curve, though single readings can be large or run the other way.
# Test system: Zika virus NS2B-NS3 protease (unlinked complex)
# Experiment: Primary screen GU Rhodamine qHTS for Zika virus inhibitors: Unlinked NS2B-NS3 protease assay (AID 1347159); further: nearly all actives have a fitted effect of over 60% in size
# Conditions: Recombinant ZIKV NS2B-NS3 protease, Rhodamine110 substrate fluorescence; series mostly up to 107 µM; activity change, negative = inhibition: at the top concentration
# In short: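 In dose–response format, inhibition of unlinked protease (25 nM) was measured with 1.5 microM bis-peptide Rhodamine110 substrate. Aprotinin served as the intraplate control.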
# On the % scale 0 is the no-effect control and ±100 the full control effect; potency means the concentration at half of the fitted maximal effect.
Structure (SMILES),"activity change, negative = inhibition",Potency
OC[C@@]1(O)CO[C@H](OC[C@H]2O[C@@H](OCCc3ccccc3)[C@H](O)[C@@H](O)[C@@H]2O)[C@@H]1O,-5.25% [at 57.1 µM] (inactive),
CC1(C)C2CCC1(C)C(OC(=O)C(O)(CC(=O)O)CC(=O)O)C2 (configuration not stated),-27.5% (inactive),
CC(=C\C(C)O)/C=C(\C)C(=O)CC1CC(CC(N)=O)CC(=O)O1 (configuration not stated),4.16% (inactive),
COC(=O)C1=CO[C@@H](O[C@@H]2O[C@H](CO)[C@@H](O)[C@H](O)[C@H]2O)[C@@H]2C(C)CC(=O)[C@]12O (some centres not stated),51.5% [at 57.1 µM] (inactive),
CCC(C)/C=C(C)/C=C/C1=CC2=C(Cl)C(=O)C(C)(O)C(=O)C2(O)C(OC)O1 (configuration not stated),,15.8 µM (active)
O=C(Cc1ccccc1)OC[C@H]1O[C@H](O[C@H]2O[C@H](CO)[C@@H](O)[C@H](O)[C@H]2O)[C@H](O)[C@@H](O)[C@@H]1O,37.4% [at 57.1 µM] (inactive),
O=C(O)c1cc(O[C@@H]2O[C@H](CO)[C@@H](O)[C@H](O)[C@H]2O)ccc1O,-11.4% (inactive),
COc1ccc(CC(=O)NCc2ccccc2-c2ccccc2C(=O)NCCc2cccnc2)cc1,20.9% (inactive),
CNC(C)C(=O)NC(C(=O)N1CCCC1C(=O)Nc1cccc2ncccc12)C(C)C (configuration not stated),-0.978% (inactive),
CC(C)(O)/C=C/C(=O)[C@](C)(O)[C@H]1[C@H](O)C[C@@]2(C)[C@@H]3CC=C4[C@@H](C=C(O[C@@H]5O[C@H](CO)[C@@H](O)[C@H](O)[C@H]5O)C(=O)C4(C)C)[C@]3(C)C(=O)C[C@]12C,-15.4% [at 32.5 µM] (inactive),
COC(=O)c1c(CC=C(C)C)c(OC2OC(CO)C(O)C(O)C2O)c2ccccc2c1OC1OC(CO)C(O)C(O)C1O (configuration not stated),2.83% [at 32.5 µM] (inactive),
C[C@H]1/C=C/C=C/C=C/C=C/C=C/[C@@H](O)[C@H](C(=O)O)[C@H](O)C[C@H](O)CCC[C@H](O)C[C@H](O)C[C@H](O)[C@@H](C)C(=O)O[C@@H]1C,18% [at 32.5 µM] (inactive),
